Compounds with a hit are over-represented: about 1.6% of the library has one in this group of screens.
KCNQ2 pot: potentiators of rat KCNQ2 potassium channel; O88943; CHO-K1 KCNQ2, FluxOR thallium flux fluorescence; active compounds read high; B-score at 10 µM; hit rate 0.54% among 310,000;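 active means fluorescence ratio B-score at least 3 SD of library B-scores, with initial fluorescence B-score within 3 of them, cut at about 5.3 in these data; same plate scores as AID 2156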;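 further: B-score of peak minus minimum over baseline fluorescence ratio after K+ and Tl+ stimulus; positive B-score means potentiation of KCNQ2 with more thallium influx and brighter signal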
Target sequence (O88943 whole entry, looked up): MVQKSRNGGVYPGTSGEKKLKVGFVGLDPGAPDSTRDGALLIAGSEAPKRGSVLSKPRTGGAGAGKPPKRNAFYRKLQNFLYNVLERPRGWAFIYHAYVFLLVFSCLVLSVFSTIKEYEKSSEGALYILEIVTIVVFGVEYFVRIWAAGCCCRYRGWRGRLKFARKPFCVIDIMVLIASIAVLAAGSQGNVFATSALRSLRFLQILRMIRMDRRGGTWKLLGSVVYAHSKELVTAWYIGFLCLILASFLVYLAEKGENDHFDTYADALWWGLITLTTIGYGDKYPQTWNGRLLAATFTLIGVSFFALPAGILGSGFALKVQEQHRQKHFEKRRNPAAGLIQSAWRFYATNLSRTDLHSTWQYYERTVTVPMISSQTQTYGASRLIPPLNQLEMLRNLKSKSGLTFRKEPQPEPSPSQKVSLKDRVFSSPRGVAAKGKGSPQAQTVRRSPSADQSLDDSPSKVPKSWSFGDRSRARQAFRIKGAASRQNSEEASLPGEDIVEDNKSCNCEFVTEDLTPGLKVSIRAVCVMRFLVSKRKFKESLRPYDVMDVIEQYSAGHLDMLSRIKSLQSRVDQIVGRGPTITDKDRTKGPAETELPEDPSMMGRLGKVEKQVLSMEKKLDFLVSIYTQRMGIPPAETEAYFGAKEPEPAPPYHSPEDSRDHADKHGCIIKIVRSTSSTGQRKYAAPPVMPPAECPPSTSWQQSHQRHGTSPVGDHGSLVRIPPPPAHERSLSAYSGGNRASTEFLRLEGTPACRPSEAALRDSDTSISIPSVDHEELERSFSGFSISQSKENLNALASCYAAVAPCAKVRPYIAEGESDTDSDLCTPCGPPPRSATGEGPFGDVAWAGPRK
KCNQ2 block: blocks the rat KCNQ2 potassium channel; O88943; CHO-K1 KCNQ2, FluxOR thallium flux, 20 min; active compounds read low; B-score at 10 µM; hit rate 1.1% among 310,000;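 active means fluorescence ratio B-score at most minus 3 library SDs, with starting brightness B-score within 2 library SDs, cut at about -5.5 in these data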
Kir21 conf inh: confirmation of mouse Kir2.1 potassium channel inhibitors | shares compounds with KCNQ2 pot | Kir2.1-expressing cells, FluxOR thallium flux fluorescence; active compounds read low | Tl flux remaining, % of negative control (active compounds read low), % at 10 µM | hit rate 41% among 2,300;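 active means Primary-screen hit whose thallium flux fell at least 3 control SD below untreated wells in both duplicates, with normal baseline fluorescence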;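 further: 0% = blank wells without stimulus and 100% = stimulated no-compound controls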
HEK293 ctr: alters thallium flux in parental HEK293 cells, Kir2.1 counter-screen. shares compounds with KCNQ2 pot. FluxOR thallium flux fluorescence; 0% = unstimulated blank wells. FluxOR signal as % of negative control (100 = no effect), % at 10 µM. hit rate 19% among 2,300. AID 2105;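 active means dye signal at least 3 control SD above or below untreated wells in both duplicates, raw fluorescence within 3, either direction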;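 further: percent is based on the flux ratio of peak minus minimum fluorescence over baseline F0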
CHO-K1 ctr: alters thallium flux in parental CHO-K1 cells, KCNQ2 counter-screen; activity increase over 3SD of controls, % at 10 µM; hit rate 43% among 1,200; shares compounds with KCNQ2 pot; FluxOR thallium flux fluorescence; zero = vehicle mean+3SD, 100% = vehicle-minus-blank window;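 active means signal rise of at least 3 SD above the untreated control mean, in both duplicate wells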;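 further: counter screen of KCNQ2 potentiator hits so any rise reflects channel-independent effects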
KCNQ1 pot spec: selectivity of KCNQ2 potentiators: effect on human KCNQ1. shares compounds with KCNQ2 pot. CHO KCNQ1 stable, FluxOR thallium flux fluorescence; beyond 3SD, as % of vehicle-control signal. activation over 3SD threshold, % at 10 µM. hit rate 28% among 1,200. AID 2283;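 active means fluorescence ratio rise of at least 3 SD of vehicle wells above their mean, in both replicate wells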;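 further: 0% = vehicle mean plus 3 SD and 100% = vehicle minus unstimulated blank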
KCNQ2 pot conf: rat KCNQ2 channel potentiator confirmation. CHO-KCNQ2 cells, FluxOR thallium flux fluorescence. shares compounds with KCNQ2 pot. hit rate 68% among 1,200. AID 2287. potentiation, less the hit threshold, % at 10 µM;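 active means fluorescence ratio rising 3 SD or more over the vehicle control mean in both replicates, plus primary screen hit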;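 further: peak minus minimum thallium fluorescence divided by baseline after K/Tl stimulus; 0% = vehicle mean plus 3 SD and 100% = vehicle minus unstimulated blank difference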
Kir21 spec: tests whether KCNQ2 potentiators also affect mouse Kir2.1; shares compounds with KCNQ2 pot; HEK293 Kir2.1, FluxOR thallium flux fluorescence; activity over 3SD threshold, % at 10 µM; hit rate 2% among 1,200; AID 2345;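 active means fluorescence ratio rise of at least 3 SD above the vehicle-control mean, seen in both replicates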;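 further: 0% = vehicle mean plus 3 SD and 100% = vehicle minus no-stimulus blank window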
KCNQ2 W236L pot: rat KCNQ2 W236L mutant potentiation by KCNQ2 potentiators; hit rate 10% among 940; CHO KCNQ2-W236L, automated patch clamp current; current increase over 3SD of negative controls (%), active compounds read high, % at 25 µM; AID 2558; shares compounds with KCNQ2 pot;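 active means current increase at least 3 SD of the untreated controls above them in both duplicate recordings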
* marks the source's active call; other numbers are inactive results; i = inactive; nt = no result given.

SMILES | KCNQ2 pot | KCNQ2 block | Kir21 conf inh | HEK293 ctr | others
Cn1c(-c2cccc(Br)c2)cnc1NCc1ccccc1O | 5.6* | i | 75%* | i | CHO-K1 ctr=2.7*;KCNQ1 pot spec=8.7*;KCNQ2 pot conf=-13;Kir21 spec=-59
COc1ccc(NC(=O)c2ccc(-n3cnnn3)cc2)c([N+](=O)[O-])c1 | nt | i | nt | nt
CCOC(=O)C1CCN(Cc2c(O)ccc3ccccc23)CC1 | 0.29 | i | 70%* | i
CCOc1ccccc1NC(=O)NC(C)c1ccc2c(c1)OCO2 (centres undefined) | 5.8* | i | i | i | CHO-K1 ctr=4.2*;KCNQ1 pot spec=73*;KCNQ2 pot conf=25*;Kir21 spec=-37;KCNQ2 W236L pot=i
Cc1cccc(NC(=O)C2CC2c2ccccc2)c1C (centres undefined) | 18* | i | i | i | CHO-K1 ctr=-6;KCNQ1 pot spec=-11;KCNQ2 pot conf=47*;Kir21 spec=-23;KCNQ2 W236L pot=i
CNC[C@@H](CC1CCCCC1)NC[C@H](CC(C)C)NCCc1cccc(C(F)(F)F)c1 | nt | i | 28%* | i
COc1ccc(CCNC(=O)c2cc(C(=O)c3cc(Cl)ccc3O)cn(CCc3ccc(OC)cc3)c2=O)cc1 | nt | i | nt | nt
Cc1ccc2nc(SCC(=O)Nc3ccc(F)cc3F)nc(=O)n2c1 | nt | i | nt | nt
CN1CCN(c2ccccc2NC(=O)c2ccc(F)cc2)CC1 | 0.74 | i | nt | nt
COc1ccc(C2=NN(C(=O)CSc3ncccn3)C(c3ccc(C)cc3)C2)cc1 (centres undefined) | 1.9 | i | nt | nt
CCN(Cc1ccccc1)C(=O)CS(=O)(=O)c1ccccc1 | 0.6 | i | nt | nt
COc1cc(/C=C/C(=O)N2CC(C)OC(C)C2)cc(OC)c1OC (centres undefined) | nt | i | nt | nt
COc1cc(NS(=O)(=O)c2ccc(Nc3nc(-c4ccccc4)cs3)cc2)nc(OC)n1 | 1.8 | i | i | i
CCOC(=O)C(CCCOc1cccc(CC)c1)C(=O)OCC | nt | i | nt | nt
S=C1NC[C@H](c2ccccc2)N1CCCCC1CCCCC1 | 0.4 | i | nt | nt
O=C(c1sc2ccccc2c1Cl)N1CCN(c2ccccc2F)CC1 | nt | i | nt | nt
O=c1c2ccccc2nc(SCc2ccccc2)n1CC1CCCO1 (centres undefined) | nt | i | nt | nt
COc1ccccc1CN(C)C(=O)CN1C(=O)c2ccccc2C1=O | nt | i | nt | nt
O=C(COc1ccc(Cl)cc1Cl)NC(=O)N1CCCCC1 | nt | i | nt | nt
CCC(=O)N(CCC(c1ccco1)C(C)C)Cc1ccccc1 (centres undefined) | nt | i | 50%* | 68%*
CCn1ncc([N+](=O)[O-])c1C(=O)Nc1c(C)cccc1C | 14* | i | i | i | CHO-K1 ctr=-18;KCNQ1 pot spec=0;KCNQ2 pot conf=-11;Kir21 spec=-29
COc1cc(NC(=O)Cc2c(C(=O)O)n(C)c3ccccc23)cc(OC)c1OC | 2.9 | i | nt | nt
O=C(Nc1ccc2c(c1)OCO2)C(c1ccccc1)N1CCCCC1 (centres undefined) | nt | i | nt | nt
O=C(NCCCN1CCCC1=O)C(=O)NCC1OCCN1S(=O)(=O)c1ccc(Cl)cc1 (centres undefined) | nt | i | nt | nt
Cc1cc(N2CCCCC2)nc(NCc2ccccc2)n1 | 1.2 | i | 48%* | i
SMILES | KCNQ2 pot | KCNQ2 block | Kir21 conf inh | HEK293 ctr | others
CC1c2ccsc2CCN1S(=O)(=O)c1cccs1 (centres undefined) | nt | i | 57%* | i
Cc1ccc(S(=O)(=O)CCSc2n[nH]c(=O)n2-c2ccc3c(c2)OCCO3)cc1 | nt | i | nt | nt
COc1ccc(CNC(=O)CN(C)Cc2ccc(SC)cc2)cc1 | nt | i | i | i
CCOCCOC(=O)C1=C(C)NC2=C(C(=O)CC(c3cccs3)C2)C1c1ccsc1 (centres undefined) | nt | i | nt | nt
CCN(CC)CCN1C(=O)c2oc3ccccc3c(=O)c2C1c1cccc(Br)c1 (centres undefined) | 1.2 | i | nt | nt
CC(C)[C@H](NC(=O)NC1CCCC1)C(=O)O | 0.19 | i | nt | nt
COc1ccc(CNC(=O)C2CCC(CNS(=O)(=O)c3ccccc3)CC2)cc1 (centres undefined) | nt | i | nt | nt
O=C(Nc1ccc(Br)cc1)C1CCN(c2cnccn2)CC1 | nt | i | nt | nt
CCCN(CCC)C(=S)NC(=O)c1ccc(-c2ccccc2)cc1 | 14* | i | i | 340%* | CHO-K1 ctr=26*;KCNQ1 pot spec=3.5*;KCNQ2 pot conf=38*;Kir21 spec=-15;KCNQ2 W236L pot=i
Cc1ccc(-c2ccc(/C=N\NC(=O)c3cc4c(ccc5ccccc54)o3)o2)cc1[N+](=O)[O-] | 0.08 | i | nt | nt
COc1ccccc1CNCC(O)(c1ccc(F)cc1)c1ccc(F)cc1 | nt | i | 53%* | i
Cc1occc1C(=O)Nc1ccccc1NC(=O)c1ccoc1C | 0.04 | i | nt | nt
COc1ccc(-c2cc(C3CCN(C(=O)OC(C)(C)C)CC3)[nH]n2)cc1 | nt | i | nt | nt
Cc1nc(N2CCC(C)CC2)c2c(C)c(C(=O)Nc3ccc(C)c(F)c3)sc2n1 | nt | i | nt | nt
Cc1ccccc1C(=O)NNC(=O)C(=O)Nc1cccc(Cl)c1C | 14* | i | i | 275%* | CHO-K1 ctr=-6;KCNQ1 pot spec=-23;KCNQ2 pot conf=21*;Kir21 spec=-39;KCNQ2 W236L pot=i
O=C(CNC(=O)c1cccc(Br)c1)N/N=C/c1cc(Br)cc(Br)c1O | nt | i | nt | nt
Cc1cc(-c2csc(NC(=O)c3ccc(C#N)cc3)n2)c(C)n1Cc1ccccc1 | nt | i | nt | nt
CC1=C(C(=O)Nc2ccccc2)C(c2ccco2)C(C#N)=C(SCC(=O)OC(C)C)N1 (centres undefined) | 0.08 | i | nt | nt
Cc1ccc(-c2nc(CSCC(=O)N3CCN(c4ccccn4)CC3)c(C)o2)cc1 | nt | i | nt | nt
Cc1cccc(OCCCn2c(=O)sc3ccccc32)c1 | nt | i | nt | nt
COc1ccc(NC(=O)CN2CCN(C(=O)N3CCOCC3)CC2)cc1 | 0.12 | i | nt | nt
O=S(=O)(c1ccccc1F)N1CCCc2ccccc21 | 0.02 | i | 60%* | i
COc1ccc(N2CCN(C(=O)Cn3ncc4c([nH]c5ccccc54)c3=O)CC2)cc1 | nt | i | nt | nt
CCCCCCCCn1c2c(c(=N)c3ccccc31)CCC2 | -5.7 | -5.7* | 14%* | i
Cc1cc(C)c(S(=O)(=O)N2CCCOC2CNC(=O)C(=O)NCc2cccs2)c(C)c1 (centres undefined) | 0.02 | i | nt | nt
CCN(CC)C(=S)SCC(=O)Nc1ccc(F)cc1 | 6.4* | i | i | i | CHO-K1 ctr=-11;KCNQ1 pot spec=-15;KCNQ2 pot conf=3.2*;Kir21 spec=-43;KCNQ2 W236L pot=i
O=C(CSC(=S)N1CCCC1)NCC(=O)Nc1ccccc1Br | nt | i | nt | nt

Bioassay records deposited in PubChem BioAssay by Johns Hopkins Ion Channel Center.
